Inconclusive results are not listed. A call without a number means that no potency is given here. Activity calls are given as the source filed them. The call rests on the fitted dose curve; in most records, active means well fitted cell-killing curve with a large enough effect in the repeat runs; inconclusive means weak or mixed curves, or effect the other way; inactive means flat fitted curve, though single readings scatter.
Experiment: cAMP Responsive Elements (CRE) small molecule antagonists, cell-based qHTS assay: qHTS cell viability counter screen (AID 2060913); further: nearly all actives have a fitted effect of over 40% in size
Details: CRE-bla HEK293T viability, CellTiter-Glo luminescence, 5 h; series mostly up to 92.4 µM
Method in brief: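 Steps: cells plated and held 18 hrs at 37 C/5% CO2; compounds and NKH477 (0.25 uM final) added; 3 hrs incubation; reporter substrate read; CellTiter-Glo added to measure cytotoxicity by luminescence.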
Potency means the concentration at half of the fitted maximal effect.

With `CCCO` as the molecule, how does the Potency read?
Its Potency is “inactive”.

With `COc1cc(OC)nc(NC(=O)NS(=O)(=O)Nc2ccccc2C(=O)N(C)C)n1` as the molecule, how does the Potency read?
Its Potency is “inactive”.

Which Potency does the source give for `Fc1c(F)c(F)c(Br)c(F)c1F` here?
Its Potency is “inactive”.

Which Potency does the source give for `Nc1ccn([C@H]2CC[C@@H](CO)O2)c(=O)n1` here?
The Potency was “inactive”.

For `CC(C)C(=O)OC/C=C/c1ccccc1`, which Potency is on record?
Its Potency is “inactive”.

For `O=C1CCCCCCCCCCCCCCO1`, which Potency is on record?
The Potency was “inactive”.

With `CCc1ccc(CCOc2ccc(CC3SC(=O)NC3=O)cc2)nc1` (stereo not given) as the molecule, how does the Potency read?
Its Potency is “inactive”.

For `CC(C)(C)C(=O)OCOC(=O)C1N2C(=O)CC2S(=O)(=O)C1(C)C` (stereo not given), which Potency is on record?
Its Potency is “inactive”.

Which Potency does the source give for `CCCCCCCCn1sc(Cl)c(Cl)c1=O` here?
The Potency was 30.6 µM (active).

With `Cn1c(=O)c2c(ncn2CCO)n(C)c1=O` as the molecule, how does the Potency read?
The Potency was “inactive”.

For `CC(C)C(=O)OCc1ccccc1`, which Potency is on record?
The Potency was “inactive”.

With `COCc1c(C(C)C)nc(C(C)C)c(/C=C/[C@@H](O)C[C@@H](O)CC(=O)O)c1-c1ccc(F)cc1` as the molecule, how does the Potency read?
Its Potency is “inactive”.

For `[O-][n+]1cccc(/C(Cl)=N/OC[C@@H](O)CN2CCCCC2)c1`, which Potency is on record?
The Potency was “inactive”.

For `COC(C)(OC)OC`, which Potency is on record?
Its Potency is “inactive”.

For `CN(C)CCN(Cc1ccccc1)c1ccccn1`, which Potency is on record?
The Potency was “inactive”.

For `O=C(Nc1ccccc1)c1ccccc1O`, which Potency is on record?
Its Potency is “inactive”.

For `Cc1c(-c2ccc(O)cc2)n(Cc2ccc(OCCN3CCCCCC3)cc2)c2ccc(O)cc12`, which Potency is on record?
The Potency was “inactive”.

With `Nc1cc(Cl)c([N+](=O)[O-])cc1O` as the molecule, how does the Potency read?
The Potency was “inactive”.

For `CC1=CCC(C(C)C)=CC1`, which Potency is on record?
Its Potency is “inactive”.

With `Cc1ccc(-c2cc(C(F)(F)F)nn2-c2ccc(S(N)(=O)=O)cc2)cc1` as the molecule, how does the Potency read?
Its Potency is “inactive”.

With `Nc1nnc(-c2ccc([N+](=O)[O-])o2)o1` as the molecule, how does the Potency read?
Its Potency is “inactive”.

For `CN1C(CCl)Nc2cc(Cl)c(S(N)(=O)=O)cc2S1(=O)=O` (stereo not given), which Potency is on record?
The Potency was “inactive”.

Which Potency does the source give for `O=[N+]([O-])c1cc[n+]([O-])cc1` here?
The Potency was “inactive”.

With `O=C(O)Cc1ccc2c(c1)C(=O)c1ccccc1CO2` as the molecule, how does the Potency read?
Its Potency is “inactive”.

With `CCOC(=O)[C@H](O)[C@@H](O)C(=O)OCC` as the molecule, how does the Potency read?
Its Potency is “inactive”.

Which Potency does the source give for `CCCCCCCC(=O)[O-].CCCCCCCC(=O)[O-].[Zn+2]` here?
Its Potency is “inactive”.

For `c1ccc2occc2c1`, which Potency is on record?
Its Potency is “inactive”.

With `O=C(O)c1ccc2c(c1)nc(C(=O)NC1CCN(C3CC3)CC1)n2Cc1cc(-c2ccc(Cl)s2)on1` as the molecule, how does the viability change, negative = cytotoxic read?
Its viability change, negative = cytotoxic is -0.942% [at 18.9 µM] (inactive).

With `CC(=O)C1(C)CC2=C(CCCC2(C)C)CC1C` (stereo not given) as the molecule, how does the Potency read?
The Potency was “inactive”.

For `COc1nccnc1CC(C)C`, which Potency is on record?
Its Potency is “inactive”.

With `c1ccc2n[nH]nc2c1` as the molecule, how does the Potency read?
The Potency was “inactive”.

Which Potency does the source give for `CCCCCCCCc1ccc(S(=O)(=O)O)cc1` here?
Its Potency is “inactive”.

For `C=CC(OCC)OCC`, which Potency is on record?
Its Potency is “inactive”.

With `CCCCCCCCCCCCCCCCCl` as the molecule, how does the viability change, negative = cytotoxic read?
The viability change, negative = cytotoxic was 3.61% [at 18.9 µM] (inactive).

With `CC/C(=C\C(=N/O)C(N)=O)C(C)[N+](=O)[O-]` (stereo not given) as the molecule, how does the Potency read?
Its Potency is “inactive”.

For `COc1ccc(C)cc1N`, which Potency is on record?
The Potency was “inactive”.

With `CC1(C)O[C@@H]2C[C@H]3[C@@H]4C[C@H](F)C5=CC(=O)C=C[C@]5(C)[C@@]4(F)[C@@H](O)C[C@]3(C)[C@]2(C(=O)CO)O1` as the molecule, how does the Potency read?
Its Potency is “inactive”.

Which Potency does the source give for `CCOC(=O)N1CCC(n2c(=O)[nH]c3cc(Cl)ccc32)CC1` here?
The Potency was “inactive”.

Which Potency does the source give for `CCCCNS(=O)(=O)c1ccc(C)cc1` here?
The Potency was “inactive”.

With `C=CCCCCCCCCC(=O)O` as the molecule, how does the Potency read?
Its Potency is “inactive”.

Experiment: cAMP Responsive Elements (CRE) small molecule agonists, cell-based qHTS assay: qHTS cell viability counter screen (AID 2060914); further: nearly all actives have a fitted effect of over 50% in size
Details: CRE-bla HEK293T viability, CellTiter-Glo luminescence, 5 h; series mostly up to 92.4 µM
Method in brief: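 Luminescence read-out (CellTiter-Glo, 30 min RT) of ATP-based viability in CRE-bla HEK 293T cells, run in the same wells as the β-lactamase reporter assay after 3 h compound treatment at 37 °C.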

Which Potency does the source give for `CCCO` here?
The Potency was “inactive”.

With `COc1cc(OC)nc(NC(=O)NS(=O)(=O)Nc2ccccc2C(=O)N(C)C)n1` as the molecule, how does the Potency read?
The Potency was “inactive”.

With `Fc1c(F)c(F)c(Br)c(F)c1F` as the molecule, how does the Potency read?
Its Potency is “inactive”.

For `Nc1ccn([C@H]2CC[C@@H](CO)O2)c(=O)n1`, which Potency is on record?
Its Potency is “inactive”.

Which Potency does the source give for `CC(C)C(=O)OC/C=C/c1ccccc1` here?
The Potency was “inactive”.

Which Potency does the source give for `O=C1CCCCCCCCCCCCCCO1` here?
The Potency was “inactive”.

For `CCc1ccc(CCOc2ccc(CC3SC(=O)NC3=O)cc2)nc1` (stereo not given), which Potency is on record?
The Potency was “inactive”.

For `CC(C)(C)C(=O)OCOC(=O)C1N2C(=O)CC2S(=O)(=O)C1(C)C` (stereo not given), which Potency is on record?
Its Potency is “inactive”.

Which Potency does the source give for `CCCCCCCCn1sc(Cl)c(Cl)c1=O` here?
Its Potency is 43.3 µM (active).

Which Potency does the source give for `Cn1c(=O)c2c(ncn2CCO)n(C)c1=O` here?
The Potency was “inactive”.

With `CC(C)C(=O)OCc1ccccc1` as the molecule, how does the Potency read?
Its Potency is “inactive”.

With `COCc1c(C(C)C)nc(C(C)C)c(/C=C/[C@@H](O)C[C@@H](O)CC(=O)O)c1-c1ccc(F)cc1` as the molecule, how does the Potency read?
The Potency was “inactive”.

Which Potency does the source give for `[O-][n+]1cccc(/C(Cl)=N/OC[C@@H](O)CN2CCCCC2)c1` here?
Its Potency is “inactive”.

Which Potency does the source give for `COC(C)(OC)OC` here?
Its Potency is “inactive”.

For `CN(C)CCN(Cc1ccccc1)c1ccccn1`, which Potency is on record?
Its Potency is “inactive”.

With `O=C(Nc1ccccc1)c1ccccc1O` as the molecule, how does the Potency read?
Its Potency is “inactive”.

With `Cc1c(-c2ccc(O)cc2)n(Cc2ccc(OCCN3CCCCCC3)cc2)c2ccc(O)cc12` as the molecule, how does the Potency read?
The Potency was “inactive”.

For `Nc1cc(Cl)c([N+](=O)[O-])cc1O`, which Potency is on record?
The Potency was “inactive”.

With `CC1=CCC(C(C)C)=CC1` as the molecule, how does the Potency read?
The Potency was “inactive”.

Which Potency does the source give for `Cc1ccc(-c2cc(C(F)(F)F)nn2-c2ccc(S(N)(=O)=O)cc2)cc1` here?
Its Potency is “inactive”.

For `Nc1nnc(-c2ccc([N+](=O)[O-])o2)o1`, which Potency is on record?
Its Potency is “inactive”.

Which Potency does the source give for `CN1C(CCl)Nc2cc(Cl)c(S(N)(=O)=O)cc2S1(=O)=O` (stereo not given) here?
Its Potency is “inactive”.

For `O=[N+]([O-])c1cc[n+]([O-])cc1`, which Potency is on record?
The Potency was “inactive”.

Which Potency does the source give for `O=C(O)Cc1ccc2c(c1)C(=O)c1ccccc1CO2` here?
The Potency was “inactive”.

Which Potency does the source give for `CCOC(=O)[C@H](O)[C@@H](O)C(=O)OCC` here?
Its Potency is “inactive”.

With `CCCCCCCC(=O)[O-].CCCCCCCC(=O)[O-].[Zn+2]` as the molecule, how does the Potency read?
The Potency was “inactive”.

For `c1ccc2occc2c1`, which Potency is on record?
The Potency was “inactive”.

With `O=C(O)c1ccc2c(c1)nc(C(=O)NC1CCN(C3CC3)CC1)n2Cc1cc(-c2ccc(Cl)s2)on1` as the molecule, how does the activity change, negative = cytotoxicity read?
Its activity change, negative = cytotoxicity is -9.02% [at 18.9 µM] (inactive).

For `CC(=O)C1(C)CC2=C(CCCC2(C)C)CC1C` (stereo not given), which Potency is on record?
Its Potency is “inactive”.

Which Potency does the source give for `COc1nccnc1CC(C)C` here?
The Potency was “inactive”.

For `c1ccc2n[nH]nc2c1`, which Potency is on record?
Its Potency is “inactive”.

With `CCCCCCCCc1ccc(S(=O)(=O)O)cc1` as the molecule, how does the Potency read?
The Potency was “inactive”.

Which Potency does the source give for `C=CC(OCC)OCC` here?
Its Potency is “inactive”.

Which activity change, negative = cytotoxicity does the source give for `CCCCCCCCCCCCCCCCCl` here?
The activity change, negative = cytotoxicity was -18.4% [at 18.9 µM] (inactive).

With `CC/C(=C\C(=N/O)C(N)=O)C(C)[N+](=O)[O-]` (stereo not given) as the molecule, how does the Potency read?
Its Potency is “inactive”.

For `COc1ccc(C)cc1N`, which Potency is on record?
Its Potency is “inactive”.

With `CC1(C)O[C@@H]2C[C@H]3[C@@H]4C[C@H](F)C5=CC(=O)C=C[C@]5(C)[C@@]4(F)[C@@H](O)C[C@]3(C)[C@]2(C(=O)CO)O1` as the molecule, how does the Potency read?
The Potency was “inactive”.

With `CCOC(=O)N1CCC(n2c(=O)[nH]c3cc(Cl)ccc32)CC1` as the molecule, how does the Potency read?
The Potency was “inactive”.

For `CCCCNS(=O)(=O)c1ccc(C)cc1`, which Potency is on record?
Its Potency is “inactive”.

With `C=CCCCCCCCCC(=O)O` as the molecule, how does the Potency read?
Its Potency is “inactive”.

— PubChem BioAssay (Tox21)
